Assay results taken from PubChem BioAssay (NCI).
This is part of a sample that, as a whole, favours compounds with a hit. Of some 83,000 tested, about 20% had one in any assay.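 Compound tested at a single concentration for 48 hours in 96-well plates; a percent growth value below 10 was scored as active.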 Values without a mark were called inactive. The source made the active and inactive calls.

Test system: BT-549 breast
Experiment: NCI-60 one-dose screen, 48 h (100 = growth as untreated, 0 = no growth, -100 = all killed)
Conditions: 10 µM unless noted

Compound	growth
O=C(Nc1ccccc1Cl)OCCN1CCOCC1	72.2%
O=C(/C=C/C12c3ccccc3C(c3ccccc31)C1C(=O)N(c3ccc(Cl)cc3)C(=O)C12)c1ccccn1 (stereo not drawn)	-49.6% (active)
CN1CCN(c2ccc(Nc3ncc(Cl)c(NC[C@@H]4CCCO4)n3)cc2)CC1	33.3%
Cc1ccc(S(=O)(=O)N(CC[C@@H]2C[C@H]2c2cc3ccccc3o2)C(=O)NC2CCCCC2)cc1	112%
CCCCCOC(=O)c1ccc(NC(=O)CNCC(C)C)cc1	91.8%
Cl.Fc1c[c-]c(-c2ccccn2)c(F)c1.[Pt].c1ccc([PH+](C[PH+](c2ccccc2)c2ccccc2)c2ccccc2)cc1	-85% (active)
COc1cc(C2C=C(c3cccc(NC(C)=O)c3)Nc3ncnn32)cc(OC)c1OC (stereo not drawn)	-0.0208% (active)
O=C(NCCN1CCC(O)CC1)c1cc2c(o1)C(=O)c1ccccc1C2=O	-94.4% (active)
CN(C)CCN1C(=O)c2cccc3c(-c4ccc(-c5nc6c7ccccc7c7ccccc7c6[nH]5)cc4)ccc(c23)C1=O	104%
CC(/C=N/NC(=O)c1cc(-c2ccco2)[nH]n1)=C\c1ccccc1	101%
CC(C)N(CCOC(=O)Nc1ccccc1Cl)C(C)C	88.5%
O=C(NCOC(O)C(Cl)(Cl)Cl)NCOC(O)C(Cl)(Cl)Cl (stereo not drawn)	101%
CCn1c(Sc2nnc(Nc3ccccc3)s2)nc2c1c(=O)n(C)c(=O)n2C	87.1%
COc1ccc(-c2nc3sccn3c2/C=C/C(=O)c2c[nH]c3ccccc23)cc1	59.1%
CCCCCCNc1cc(C)nc2ccc(OC)cc12	75.5%
CNC(=O)c1cc(Oc2ccc3nc(NC(=O)Nc4cc(C(F)(F)F)cc(C(F)(F)F)c4)sc3c2)ccn1	-46.9% (active)
N#C/C=C(\c1ccc([N+](=O)[O-])cc1)n1nnc2cc(Cl)c(Cl)cc21	33.7%
CCCCCCCSc1ccc(C(=O)O)cc1	112%
N[C@@H]1CCC[C@H]1NCCCCN1C(=O)c2cccc3cccc(c23)C1=O	78.9%
CCOC(=O)C1C(=O)C=C(c2cnccn2)CC1c1ccc(OC)c(OC)c1 (stereo not drawn)	71.5%

Compound	growth
CCN(CC)CCOC(=O)N1c2ccccc2Sc2ccccc21	92.1%
CCCN1CCN(c2ccc3nc(-c4ccc5nc(-c6ccc(OCC)c(OCC)c6)[nH]c5c4)[nH]c3c2)CC1	-64% (active)
COc1ccccc1NC(=O)Nc1ccc(-c2nc3ccccc3o2)cc1	92.3%
COc1ccc(/C=C2\COc3ccc(O)c(O)c3C2=O)c(OC)c1	57.8%
NC(=O)c1c(NC(=O)c2ccc(C(F)(F)F)cc2Cl)sc2c1CCC(=O)C2	-33.2% (active)
COc1ccc(/C(C)=C(\c2ccc(Cl)cc2)c2ccc(OCCN(C)C)cc2)cc1F	87.7%
O=S(=O)(Cc1ccccc1)c1nc2ccccc2s1	35.8%
O=C1NC(=S)S/C1=C\N1N=C(c2ccc(Cl)cc2)CC1c1ccc(F)cc1 (stereo not drawn)	100%
CC(=O)NCC(=O)Nc1ccc(-c2nnc3ccccn23)nc1.CC(=O)NCC(=O)Nc1ccc(-c2nnc3ccccn23)nc1.[Pt+2]	114%
COc1ccc(-n2sc(=O)n(Cc3ccc(COC(=O)C(C)c4ccc(CC(C)C)cc4)cc3)c2=O)cc1 (stereo not drawn)	52.8%
C=C(C)C1CCC(=C)C2CCC3(C)OC12/C=C(/COC(C)=O)CCC3O (stereo not drawn)	78.6%
CCN(CCO)CC(=O)c1cc(Cl)cc(Cl)c1Cl	93.7%
CNC=O	168%
O=[N+]([O-])c1ccc(-c2cc3c(Nc4ccc(OCc5cccc(Cl)c5)c(Cl)c4)ncnc3s2)cc1	86.2%
Cc1nn(Cc2ccccc2)cc1C(=O)Nc1sc2c(c1C(N)=O)CCC(=O)C2	10.4%
CCOC(=O)c1c2c(c(C)n1C)-c1nn(Cc3ccc(OC)cc3)cc1CC2	271%
Cc1nc(Nc2ccc(NC(=S)Nc3ccccc3)cc2)c2ccccc2n1	113%
CCC(C)NCc1ccccc1 (stereo not drawn)	95.2%
O=C(Nc1ccc(N2CCCCC2)c(Cl)c1)c1ccc(Br)o1	81.2%

Test system: MDA-MB-435 melanoma
Experiment: as above
Conditions: 10 µM unless noted

Compound	growth
O=C(Nc1ccccc1Cl)OCCN1CCOCC1	107%
O=C(/C=C/C12c3ccccc3C(c3ccccc31)C1C(=O)N(c3ccc(Cl)cc3)C(=O)C12)c1ccccn1 (stereo not drawn)	-29.1% (active)
CN1CCN(c2ccc(Nc3ncc(Cl)c(NC[C@@H]4CCCO4)n3)cc2)CC1	44%
Cc1ccc(S(=O)(=O)N(CC[C@@H]2C[C@H]2c2cc3ccccc3o2)C(=O)NC2CCCCC2)cc1	101%
CCCCCOC(=O)c1ccc(NC(=O)CNCC(C)C)cc1	99.2%
Cl.Fc1c[c-]c(-c2ccccn2)c(F)c1.[Pt].c1ccc([PH+](C[PH+](c2ccccc2)c2ccccc2)c2ccccc2)cc1	-83.3% (active)
COc1cc(C2C=C(c3cccc(NC(C)=O)c3)Nc3ncnn32)cc(OC)c1OC (stereo not drawn)	-47.7% (active)
O=C(NCCN1CCC(O)CC1)c1cc2c(o1)C(=O)c1ccccc1C2=O	-91.8% (active)
CN(C)CCN1C(=O)c2cccc3c(-c4ccc(-c5nc6c7ccccc7c7ccccc7c6[nH]5)cc4)ccc(c23)C1=O	114%
CC(/C=N/NC(=O)c1cc(-c2ccco2)[nH]n1)=C\c1ccccc1	89.9%
CC(C)N(CCOC(=O)Nc1ccccc1Cl)C(C)C	113%
O=C(NCOC(O)C(Cl)(Cl)Cl)NCOC(O)C(Cl)(Cl)Cl (stereo not drawn)	107%
CCn1c(Sc2nnc(Nc3ccccc3)s2)nc2c1c(=O)n(C)c(=O)n2C	103%
COc1ccc(-c2nc3sccn3c2/C=C/C(=O)c2c[nH]c3ccccc23)cc1	88.9%
CCCCCCNc1cc(C)nc2ccc(OC)cc12	64.6%
CNC(=O)c1cc(Oc2ccc3nc(NC(=O)Nc4cc(C(F)(F)F)cc(C(F)(F)F)c4)sc3c2)ccn1	-13.6% (active)
N#C/C=C(\c1ccc([N+](=O)[O-])cc1)n1nnc2cc(Cl)c(Cl)cc21	7.64% (active)
CCCCCCCSc1ccc(C(=O)O)cc1	96%
N[C@@H]1CCC[C@H]1NCCCCN1C(=O)c2cccc3cccc(c23)C1=O	83.3%
CCOC(=O)C1C(=O)C=C(c2cnccn2)CC1c1ccc(OC)c(OC)c1 (stereo not drawn)	106%

Compound	growth
CCN(CC)CCOC(=O)N1c2ccccc2Sc2ccccc21	98.7%
CCCN1CCN(c2ccc3nc(-c4ccc5nc(-c6ccc(OCC)c(OCC)c6)[nH]c5c4)[nH]c3c2)CC1	-88.2% (active)
COc1ccccc1NC(=O)Nc1ccc(-c2nc3ccccc3o2)cc1	104%
COc1ccc(/C=C2\COc3ccc(O)c(O)c3C2=O)c(OC)c1	21%
NC(=O)c1c(NC(=O)c2ccc(C(F)(F)F)cc2Cl)sc2c1CCC(=O)C2	-42% (active)
COc1ccc(/C(C)=C(\c2ccc(Cl)cc2)c2ccc(OCCN(C)C)cc2)cc1F	51.5%
O=S(=O)(Cc1ccccc1)c1nc2ccccc2s1	49%
O=C1NC(=S)S/C1=C\N1N=C(c2ccc(Cl)cc2)CC1c1ccc(F)cc1 (stereo not drawn)	97.2%
CC(=O)NCC(=O)Nc1ccc(-c2nnc3ccccn23)nc1.CC(=O)NCC(=O)Nc1ccc(-c2nnc3ccccn23)nc1.[Pt+2]	114%
COc1ccc(-n2sc(=O)n(Cc3ccc(COC(=O)C(C)c4ccc(CC(C)C)cc4)cc3)c2=O)cc1 (stereo not drawn)	22%
C=C(C)C1CCC(=C)C2CCC3(C)OC12/C=C(/COC(C)=O)CCC3O (stereo not drawn)	98.7%
CCN(CCO)CC(=O)c1cc(Cl)cc(Cl)c1Cl	105%
CNC=O	96.9%
O=[N+]([O-])c1ccc(-c2cc3c(Nc4ccc(OCc5cccc(Cl)c5)c(Cl)c4)ncnc3s2)cc1	74.3%
Cc1nn(Cc2ccccc2)cc1C(=O)Nc1sc2c(c1C(N)=O)CCC(=O)C2	16.7%
CCOC(=O)c1c2c(c(C)n1C)-c1nn(Cc3ccc(OC)cc3)cc1CC2	100%
Cc1nc(Nc2ccc(NC(=S)Nc3ccccc3)cc2)c2ccccc2n1	112%
CCC(C)NCc1ccccc1 (stereo not drawn)	108%
O=C(Nc1ccc(N2CCCCC2)c(Cl)c1)c1ccc(Br)o1	-95.4% (active)
